Measurements published in PubChem BioAssay (EPA / NIEHS).
Several values for one entry are separate records, joined by “and”; a condition that tells them apart may be missing. Identical values can stand only once. Results filed as inconclusive are left out. Activity calls are given as the source filed them. Rule for the calls, unless noted: active = hit-call score of the fitted dose curve at least 0.9, where 1 is the maximum; inactive = score below 0.9.

Columns and labels:
[1] = molecular target: Estrogen receptor (Homo sapiens) (UniProt P03372); experiment: ATG_ERa_TRANS: Attagene TRANS-FACTORIAL HepG2 Assay for human Estrogen Receptor alpha (ERa) (AID 2282970; active = hit-call score of the fitted dose curve at least 0.9, where 1 is the maximum); details: HepG2 Attagene TRANS ERa GAL4 reporter, mRNA
Estrogen receptor (Homo sapiens), sequence (P03372 whole entry, looked up, the tested form may be a part): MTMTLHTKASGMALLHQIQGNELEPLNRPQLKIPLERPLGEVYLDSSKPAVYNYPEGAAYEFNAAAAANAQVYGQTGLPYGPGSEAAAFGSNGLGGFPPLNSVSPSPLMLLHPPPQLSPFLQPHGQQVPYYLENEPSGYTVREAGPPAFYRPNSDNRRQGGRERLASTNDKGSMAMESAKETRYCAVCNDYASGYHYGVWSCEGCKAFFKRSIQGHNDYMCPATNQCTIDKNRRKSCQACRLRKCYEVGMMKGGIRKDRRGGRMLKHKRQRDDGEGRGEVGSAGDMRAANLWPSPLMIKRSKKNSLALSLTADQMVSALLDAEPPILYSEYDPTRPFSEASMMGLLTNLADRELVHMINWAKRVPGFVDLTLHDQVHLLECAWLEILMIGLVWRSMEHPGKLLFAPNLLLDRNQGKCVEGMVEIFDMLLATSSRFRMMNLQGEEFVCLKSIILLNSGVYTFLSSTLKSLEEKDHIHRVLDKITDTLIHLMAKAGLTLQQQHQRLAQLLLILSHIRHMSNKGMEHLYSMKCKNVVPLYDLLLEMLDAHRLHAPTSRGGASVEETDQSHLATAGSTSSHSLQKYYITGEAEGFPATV
Procedure, shortened: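 HepG2 cells transiently transfected with multiplexed GAL4-UAS reporter units read out chimeric NR-Gal4 activity. After 24 h compound exposure, reporter mRNA was quantified by RT-PCR, 6-FAM labeling, HpaI digestion and capillary electrophoresis, relative to DMSO.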

[2] = read-out: Vascular endothelial growth factor receptor 2 (Homo sapiens) (UniProt P35968); experiment: BSK_4H_VEGFRII: BioMAP Diversity Plus: 4H Assay for Vascular endothelial growth factor receptor 2 (VEGFR2) Biomarker Activity (AID 2283031); details: primary human endothelial cells (HUVEC); actives raise or lower the signal;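 for AC50: cell-surface VEGFR2 protein level quantified by ELISA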
Procedure, shortened: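 Primary human umbilical vein endothelial cells (4H system), 24 h exposure; cell-surface VEGFR2 measured by ELISA. Bidirectional fitting versus DMSO; cytotoxicity checked in parallel by SRB total-protein staining.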

[3] = read-out: Human Leukocyte Antigen - DR isotype (HLADR), HLA-DRA (gene 3122); experiment: BSK_BE3C_HLADR: BioMAP Diversity Plus: BE3C Assay for Human Leukocyte Antigen - DR isotype (HLADR) Biomarker Activity (AID 2283032); details: primary human bronchial epithelial cells; actives raise or lower the signal
Procedure, shortened: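 Signal came from an ELISA for HLA-DR in human bronchial epithelial primary cells harvested 24 h after treatment; gain- and loss-of-signal fitting used DMSO controls as reference.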

[4] = read-out: Interleukin-8 (IL8), CXCL8 (gene 3576); experiment: BSK_CASM3C_IL8: BioMAP Diversity Plus: CASM3C Assay for Interleukin-8 (IL8) Biomarker Activity (AID 2283042); details: primary human coronary artery smooth muscle cells; actives raise or lower the signal
[5] = read-out: Low-density lipoprotein receptor (LDLR), LDLR (gene 3949); experiment: BSK_CASM3C_LDLR: BioMAP Diversity Plus: CASM3C Assay for Low-density lipoprotein receptor (LDLR) Biomarker Activity (AID 2283045); details: primary human coronary artery smooth muscle cells; actives raise or lower the signal;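 note: LDLR protein level on the cell surface quantified by ELISA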
[6] = read-out: Urokinase-type plasminogen activator receptor (uPAR), PLAUR (gene 5329); experiment: BSK_CASM3C_uPAR: BioMAP Diversity Plus: CASM3C Assay for Urokinase-type plasminogen activator receptor (uPAR) Biomarker Activity (AID 2283054); details: primary human coronary artery smooth muscle cells; actives raise or lower the signal;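 note: cell-surface uPAR protein level quantified by ELISA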
[7] = read-out: E-selectin (Homo sapiens) (UniProt P16581); experiment: BSK_LPS_Eselectin: BioMAP Diversity Plus: LPS Assay for Eselectin Biomarker Activity (AID 2283077); details: primary human HUVEC with PBMC; actives raise or lower the signal
Procedure, shortened: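 Human umbilical vein endothelial cells co-cultured with PBMC under LPS stimulation; cell-surface E-selectin measured by ELISA 24 h after dosing. Change in either direction versus DMSO, with SRB total-protein staining in parallel cultures for cytotoxicity.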

[8] = read-out: Interleukin-8 (IL8), CXCL8 (gene 3576); experiment: BSK_LPS_IL8: BioMAP Diversity Plus: LPS Assay for Interleukin-8 (IL8) Biomarker Activity (AID 2283078); details: primary human HUVEC with PBMC; actives raise or lower the signal
Procedure, shortened: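 Human umbilical vein endothelial cells co-cultured with PBMC, LPS-stimulated, exposed to compound for 24 h. IL-8 quantified by ELISA; fitted in both directions against DMSO, with SRB total-protein staining of parallel cultures for cytotoxicity.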

[9] = BSK_LPS_SRB: Viability Assessment in the BioMAP Diversity Plus: LPS Assay (AID 2283079); details: primary human HUVEC with PBMC;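 note: total protein by sulforhodamine B absorbance as a cytotoxicity measure; measured one day after compound addition; fitted in both directions against DMSO so loss or gain of signal counts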
Procedure, shortened: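 Co-culture of human umbilical vein endothelial cells and PBMC, read 24 h after dosing. Total protein by 0.1% SRB staining after 10% TCA fixation, absorbance at 560 nm; bidirectional fit against DMSO.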

[10] = read-out: Monocyte Chemoattractant Protein-1 (MCP1), CCL2 (gene 6347); experiment: BSK_LPS_MCP1: BioMAP Diversity Plus: LPS Assay for Monocyte Chemoattractant Protein-1 (MCP1) Biomarker Activity (AID 2283081); details: primary human HUVEC with PBMC; actives raise or lower the signal;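 for AC50: secreted MCP-1 protein quantified by ELISA in culture supernatant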
Procedure, shortened: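 Human umbilical vein endothelial cells co-cultured with PBMC, LPS-stimulated; secreted MCP-1 measured by ELISA 24 h after compound addition. Bidirectional curve fitting against DMSO baseline; SRB total-protein staining in parallel cultures for cytotoxicity.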

[11] = read-out: Macrophage colony-stimulating factor (MCSF), CSF1 (gene 1435); experiment: BSK_LPS_MCSF: BioMAP Diversity Plus: LPS Assay for Macrophage colony-stimulating factor (MCSF) Biomarker Activity (AID 2283083); details: primary human HUVEC with PBMC; actives raise or lower the signal
Procedure, shortened: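 HUVEC–PBMC co-culture, M-CSF measured by ELISA 24 h after chemical dosing. Fitted in both directions relative to DMSO as negative control; overt cytotoxicity assessed by SRB total-protein staining in parallel cultures.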

[12] = read-out: Tissue Factor, F3 (gene 2152); experiment: BSK_LPS_TissueFactor: BioMAP Diversity Plus: LPS Assay for Tissue Factor Biomarker Activity (AID 2283084); details: primary human HUVEC with PBMC; actives raise or lower the signal
Procedure, shortened: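 Human umbilical vein endothelial cells co-cultured with PBMC were dosed with compound. Cell-surface CD142 was measured by ELISA 24 h later. Activity was fitted bidirectionally against DMSO, with SRB total-protein staining in parallel cultures for cytotoxicity.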

[13] = read-out: Tumor necrosis factor (Homo sapiens) (UniProt P01375); experiment: BSK_LPS_TNFa: BioMAP Diversity Plus: LPS Assay for Tumour Necrosis Factor alpha (TNFa) Biomarker Activity (AID 2283085); details: primary human HUVEC with PBMC; actives raise or lower the signal
Procedure, shortened: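 Primary human vascular co-culture of HUVEC and PBMC; TNFa ELISA 24 h after treatment, analysed as increase or decrease relative to DMSO control.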

[14] = read-out: Vascular cell adhesion molecule 1 (VCAM1), VCAM1 (gene 7412); experiment: BSK_LPS_VCAM1: BioMAP Diversity Plus: LPS Assay for Vascular cell adhesion molecule 1 (VCAM1) Biomarker Activity (AID 2283086); details: primary human HUVEC with PBMC; actives raise or lower the signal
Procedure, shortened: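 Primary human vascular co-culture (umbilical vein endothelium plus PBMC) stimulated with LPS received chemical; 24 h later VCAM-1 was read by ELISA. Overt cytotoxicity was assessed by sulforhodamine B staining of parallel cultures at the same time point.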

CD40, CD40 (gene 958) = experiment: BSK_SAg_CD40: BioMAP Diversity Plus: SAg Assay for CD40 Biomarker Activity (AID 2283088); details: primary human HUVEC with PBMC; actives raise or lower the signal
Procedure, shortened: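 HUVEC plus PBMC co-culture, superantigen-activated, with CD40 read by ELISA 24 h after dosing. Curves fitted in both directions against DMSO. Overt cytotoxicity checked by parallel SRB total-protein staining.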

CD69, CD69 (gene 969) = experiment: BSK_SAg_CD69: BioMAP Diversity Plus: SAg Assay for CD69 Biomarker Activity (AID 2283089); details: primary human HUVEC with PBMC; actives raise or lower the signal;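 for AC50: cell surface CD69 protein quantified by ELISA with fluorescence detection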
Procedure, shortened: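 Endothelial/PBMC co-culture; chemical added; 24 h incubation; CD69 ELISA with fluorescence detection; bidirectional fit vs DMSO.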

[15] = read-out: Monocyte Chemoattractant Protein-1 (MCP1), CCL2 (gene 6347); experiment: BSK_SAg_MCP1: BioMAP Diversity Plus: SAg Assay for Monocyte Chemoattractant Protein-1 (MCP1) Biomarker Activity (AID 2283090); details: primary human HUVEC with PBMC; actives raise or lower the signal
Procedure, shortened: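 MCP-1 levels in the endothelial–PBMC SAg co-culture were quantified by ELISA at 24 h post-dosing; both increases and decreases versus DMSO scored. Cytotoxicity monitored by SRB total protein in parallel cultures.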

[16] = read-out: E-selectin (Homo sapiens) (UniProt P16581); experiment: BSK_SAg_Eselectin: BioMAP Diversity Plus: SAg Assay for Eselectin Biomarker Activity (AID 2283091); details: primary human HUVEC with PBMC; actives raise or lower the signal
Procedure, shortened: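 Human umbilical vein endothelial cells co-cultured with peripheral blood mononuclear cells, SAg system. E-selectin is measured by ELISA 24 h after dosing and fitted bidirectionally against DMSO. Cytotoxicity is checked by SRB staining of parallel cultures.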

[17] = read-out: Monokine induced gamma interferon (MIG), CXCL9 (gene 4283); experiment: BSK_SAg_MIG: BioMAP Diversity Plus: SAg Assay for Monokine induced gamma interferon (MIG) Biomarker Activity (AID 2283092); details: primary human HUVEC with PBMC; actives raise or lower the signal
Procedure, shortened: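 Measures CXCL9 protein by ELISA in a human vascular primary-cell co-culture (umbilical vein endothelium with PBMC) 24 h after chemical addition. Activity is scored up or down from the DMSO control.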

[18] = BSK_SAg_PBMCCytotoxicity: PBMC Cytotoxicity Assessment in the BioMAP Diversity Plus: SAg Assay (AID 2283093); details: primary human HUVEC with PBMC;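 note: PBMC viability measured as Alamar Blue reduction fluorescence at 546/580 nm; fitted both ways against DMSO so a hit may be loss or gain of signal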;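 for AC50: PBMC superantigen activated with SEB plus TSST-1 one hour after compound addition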
Procedure, shortened: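 Human umbilical vein endothelial cells co-cultured with PBMC; PBMC (75,000/well) pre-treated with compound 1 h, then activated with SEB and TSST-1 (20 ng/mL final each) for 90 h. Alamar Blue added 6 h, fluorescence 546/580 nm; bidirectional fit versus DMSO.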

Measured: AC50

Tumor necrosis factor (Homo sapiens), sequence (P01375 whole entry, looked up): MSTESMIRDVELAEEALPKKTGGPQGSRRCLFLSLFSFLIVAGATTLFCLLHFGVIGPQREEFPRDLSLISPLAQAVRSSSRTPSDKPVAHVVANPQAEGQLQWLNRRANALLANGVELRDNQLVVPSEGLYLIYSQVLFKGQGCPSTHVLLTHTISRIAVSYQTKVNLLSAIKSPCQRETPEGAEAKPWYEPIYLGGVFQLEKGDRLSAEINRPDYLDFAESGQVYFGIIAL
E-selectin (Homo sapiens), sequence (P16581 whole entry, looked up): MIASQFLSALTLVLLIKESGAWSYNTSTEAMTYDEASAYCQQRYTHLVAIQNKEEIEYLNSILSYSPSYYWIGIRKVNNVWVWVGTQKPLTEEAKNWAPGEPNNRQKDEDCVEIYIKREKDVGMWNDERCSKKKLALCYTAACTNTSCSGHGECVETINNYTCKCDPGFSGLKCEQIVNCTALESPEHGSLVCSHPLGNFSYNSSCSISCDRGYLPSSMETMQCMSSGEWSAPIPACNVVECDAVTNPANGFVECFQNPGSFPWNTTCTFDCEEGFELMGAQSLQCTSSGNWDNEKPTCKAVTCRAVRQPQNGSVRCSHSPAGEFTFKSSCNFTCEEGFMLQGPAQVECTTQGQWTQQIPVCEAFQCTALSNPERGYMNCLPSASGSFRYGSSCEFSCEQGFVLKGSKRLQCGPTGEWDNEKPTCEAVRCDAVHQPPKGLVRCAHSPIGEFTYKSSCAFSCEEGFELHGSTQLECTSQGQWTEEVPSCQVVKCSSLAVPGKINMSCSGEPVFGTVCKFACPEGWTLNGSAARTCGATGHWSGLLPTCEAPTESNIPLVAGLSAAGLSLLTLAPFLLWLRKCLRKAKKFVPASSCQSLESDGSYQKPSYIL

c1ccc2c(c1)CCCC2
inactive: [1]

Oc1ccc(C2(c3ccc(O)cc3)c3ccccc3-c3ccccc32)cc1
active: [2] 33.9 µM and 35.7 µM | [3] 0.15 µM | [4] 27 µM and 24.3 µM | [5] 29.5 µM and 28.9 µM | [6] 20 µM and 25.7 µM | [7] 31.6 µM and 33.9 µM | [8] 28.9 µM and 28.2 µM | [9] 13.7 µM and 14.4 µM | [10] 16.5 µM and 14.2 µM | [11] 33.9 µM and 33.6 µM | [12] 32 µM and 29.5 µM | [13] 30.9 µM and 36.3 µM | [14] 15.9 µM and 22 µM | CD40, CD40 (gene 958) 11.7 µM and 12.5 µM | CD69, CD69 (gene 969) 10.6 µM and 9.45 µM | [15] 11.8 µM and 11.2 µM | [16] 10.2 µM and 7.86 µM | [17] 12.4 µM and 11.5 µM | [18] 12.1 µM and 12.3 µM
inactive: [1]

CC(C)CCCCCCCOC(=O)c1ccccc1C(=O)OCCCCCCCC(C)C
inactive: [2] | [3] | [4] | [5] | [6] | [7] | [8] | [9] | [10] | [11] | [12] | [13] | [14] | CD40, CD40 (gene 958) | CD69, CD69 (gene 969) | [15] | [16] | [17] | [18]

CC(C)COP(=O)(OCC(C)C)OCC(C)C
inactive: [2] | [3] | [4] | [5] | [6] | [7] | [8] | [9] | [10] | [11] | [12] | [13] | [14] | CD40, CD40 (gene 958) | CD69, CD69 (gene 969) | [15] | [16] | [17] | [18]

Cc1cc(C)c(C2=C(OC(=O)CC(C)(C)C)C3(CCCC3)OC2=O)c(C)c1
inactive: [1]

CC(C)(C)C(O)C(Oc1ccc(-c2ccccc2)cc1)n1cncn1 (stereo not drawn)
inactive: [1] | [3] | [4] | [7] | [8] | [9] | [10] | [11] | [12] | [13] | [14] | CD40, CD40 (gene 958) | CD69, CD69 (gene 969) | [15] | [16] | [17] | [18]
active: [2] 34.7 µM | [5] 20 µM | [6] 29 µM

CC(C)(C)C(=O)CCl
inactive: [1] | [2] | [5] | [6] | [7] | [9] | [10] | [12] | [13] | CD40, CD40 (gene 958) | [15] | [17]
active: [3] 20 µM | [11] 30.4 µM | [14] 24.3 µM | CD69, CD69 (gene 969) 8.75 µM | [16] 20 µM | [18] 9.22 µM
